In PubChem BioAssay AID1159580 (chemical genetic matrix, 2015):
Several values for one entry are separate records, joined by “and”; a condition that tells them apart may be missing. Equal values may be shown once. Hit rate of the full screen: of about 5,500 compounds, about 2,000 (36%) were called active. Roughly 18% stayed inconclusive and do not appear here. Rule as the data show it: active = normalized growth mostly below about 0.91 (no sharp cut-off); inconclusive = no clear call, values can overlap the other calls; inactive = mostly above about 0.92. The list shows a part of the results.

Test: chemical genetic growth profiling, strain panel (AID 1159580);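 also: tested at 20 µM; growth read once vehicle control cultures reached saturation at 30 °C; 1 = growth at the plate median or of vehicle wells; lower values mean less growth of the strain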
Details: S. cerevisiae deletion strains, growth OD

Measured: normalized growth

Nc1ccc(S(=O)(=O)Nc2nccs2)cc1
inactive: locus YAL013W, strain DEP1, stronger effect = lower value 1.01 | locus YAL021C, strain ccr4, stronger effect = lower value 1.02 | locus YAL026C, strain drs2, stronger effect = lower value 1.01 | locus YAL030W, strain snc1, stronger effect = lower value 1.02 | locus YBL061C, strain skt5, stronger effect = lower value 1.01 | locus YBR009C, strain hhf1, stronger effect = lower value 1 | locus YBR021W, strain FUR4, stronger effect = lower value 1 | locus YBR023C, strain chs3, stronger effect = lower value 1.03 | locus YBR171W, strain sec66, stronger effect = lower value 1.03 | locus YBR229C, strain ROT2, stronger effect = lower value 1 | locus YBR231C, strain swc5, stronger effect = lower value 1.04 | locus YBR279W, strain paf1, stronger effect = lower value 1.01 | locus YCL011C, strain gbp2, stronger effect = lower value 1.01 | locus YCL016C, strain dcc1, stronger effect = lower value 1 | locus YCL029C, strain bik1, stronger effect = lower value 0.998 | locus YCL069W, strain vba3, stronger effect = lower value 1.01 | locus YCR088W, strain abp1, stronger effect = lower value 1.01 | locus YDL005C, strain med2, stronger effect = lower value 1.01 | locus YDL035C, strain GPR1, stronger effect = lower value 1.04 | locus YDL040C, strain nat1, stronger effect = lower value 1.02 | locus YDL074C, strain BRE1, stronger effect = lower value 1.01 | locus YDL101C, strain DUN1, stronger effect = lower value 1 | locus YDL134C, strain PPH21, stronger effect = lower value 1.01 | locus YDL185W, strain tfp1, stronger effect = lower value 1.01 | locus YDL192W, strain arf1, stronger effect = lower value 1.01 | locus YDR001C, strain nth1, stronger effect = lower value 1.02 | locus YDR069C, strain doa4, stronger effect = lower value 1.02 | locus YDR101C, strain arx1, stronger effect = lower value 1 | locus YDR137W, strain rgp1, stronger effect = lower value 1.02 | locus YDR150W, strain NUM1, stronger effect = lower value 1.01 | locus YDR159W, strain sac3, stronger effect = lower value 1.02 | locus YDR162C, strain NBP2, stronger effect = lower value 1.02 | locus YDR195W, strain ref2 1.01 | locus YDR297W, strain sur2, stronger effect = lower value 1.02 | locus YDR318W, strain mcm21, stronger effect = lower value 0.985 | locus YDR334W, strain swr1, stronger effect = lower value 1.01 | locus YDR335W, strain msn5, stronger effect = lower value 1.02 | locus YDR388W, stronger effect = lower value 0.995 | locus YDR392W, strain spt3, stronger effect = lower value 0.954 | locus YDR502C, strain sam2, stronger effect = lower value 1.01 | locus YEL003W, strain gim4, stronger effect = lower value 1.02 | locus YEL037C, strain rad23, stronger effect = lower value 1.01 | locus YEL061C, strain CIN8 (second series), stronger effect = lower value 1.01 | locus YEL061C, strain CIN8, stronger effect = lower value 1 | locus YER015W, strain faa2, stronger effect = lower value 1.04 | locus YER016W, strain bim1, stronger effect = lower value 0.997 | locus YER110C, stronger effect = lower value 0.995 | locus YER111C, strain swi4, stronger effect = lower value 1.01 | locus YER155C, strain BEM2 (second series), stronger effect = lower value 1.01 | locus YER155C, strain BEM2, stronger effect = lower value 0.996 | locus YER167W, strain BCK2, stronger effect = lower value 1.03 | locus YFR010W, strain ubp6, stronger effect = lower value 1.02 | locus YGL078C, strain dbp3, stronger effect = lower value 1.01 | locus YGL086W, strain mad1, stronger effect = lower value 1.02 | locus YGL167C, strain pmr1, stronger effect = lower value 1.02 | locus YGL173C, strain kem1, stronger effect = lower value 1.02 | locus YGL227W, strain vid30, stronger effect = lower value 1.02 | locus YGL240W, strain doc1, stronger effect = lower value 1.02 | locus YGL248W, strain PDE1, stronger effect = lower value 1.02 | locus YGL253W, strain hxk2, stronger effect = lower value 1.02 | locus YGR078C, strain PAC10, stronger effect = lower value 1 | locus YGR135W, strain pre9, stronger effect = lower value 1.01 | locus YGR229C, strain SMI1, stronger effect = lower value 1.01 | locus YGR252W, strain gcn5, stronger effect = lower value 1.06 | locus YHR013C, strain ard1, stronger effect = lower value 1 | locus YHR027C, strain rpn1, stronger effect = lower value 1.02 | locus YHR030C, strain SLT2, stronger effect = lower value 1.01 and 0.999 | locus YHR079C, strain IRE1 (second series), stronger effect = lower value 0.995 | locus YHR079C, strain IRE1, stronger effect = lower value 1.03 | locus YHR094C, strain hxt1, stronger effect = lower value 0.99 | locus YHR129C, strain ARP1, stronger effect = lower value 1 | locus YHR142W, strain chs7, stronger effect = lower value 1.01 | locus YHR200W, strain rpn10, stronger effect = lower value 1 | locus YIL066C, strain RNR3, stronger effect = lower value 1.02 | locus YIL073C, strain SPO22, stronger effect = lower value 1 | locus YIL125W, strain kgd1, stronger effect = lower value 1.01 | locus YIR030C, strain dcg1, stronger effect = lower value 0.995 | locus YJL092W, strain hpr5, stronger effect = lower value 1.01 | locus YJL095W, strain BCK1 (second series), stronger effect = lower value 1.02 | locus YJL095W, strain BCK1, stronger effect = lower value 1 | locus YJL115W, strain asf1, stronger effect = lower value 1.02 | locus YJL129C, strain trk1, stronger effect = lower value 1.02 | locus YJL134W, strain LCB3, stronger effect = lower value 1.01 | locus YJL154C, strain vps35, stronger effect = lower value 1.01 | locus YJL164C, strain tpk1, stronger effect = lower value 0.996 | locus YJL166W, strain qcr8, stronger effect = lower value 1.03 | locus YJL168C, strain set2, stronger effect = lower value 0.992 | locus YJL187C, strain SWE1 (second series), stronger effect = lower value 1.01 | locus YJL187C, strain SWE1, stronger effect = lower value 1.02 | locus YJR043C, strain POL32, stronger effect = lower value 1 | locus YJR066W, strain TOR1, stronger effect = lower value 0.939
